Screening data from PubChem.
L3MBTL1 block: inhibitors of human L3MBTL1. Q9Y468. AlphaScreen L3MBTL1–H3K9me1 peptide binding. 230,000 tested, 0.66% active. AID 485360. Potency, µM (doses to about 57.1 µM), most hits filed as inhibitors; also: nearly all actives have a fitted effect of over 60% in size
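Read-out is AlphaScreen signal from streptavidin donor and nickel chelate acceptor beads (10 ug/mL final each) bridging L3MBTL1 (50 nM) and biotinylated K9-monomethylated H3(1-15) peptide (75 nM), after 30 min compound exposure at room temperature.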
BAZ2B block: blocks human BAZ2B; AlphaScreen BAZ2B-H3K14Ac peptide displacement; 360,000 tested, 4.4% active; AID 504333; Potency, µM (titrated, usually from 114 µM), usual class: inhibitors; Q9UIF8; also: nearly all actives have a fitted effect of over 60% in size
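Protein-peptide AlphaScreen: BAZ2B 50 nM, b-H3K14Ac 50 nM, 1x PBS pH 7.4 + 0.01% Tween-20. Preincubation 30 min RT; cpd 30 min RT (top 110 uM); beads 20 min RT, light-protected.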
G9a inh: inhibitors of human histone lysine methyltransferase G9a; G9a H3K9 monomethylation, AlphaScreen, 2 h; Potency, µM (highest dose often 102 µM), most hits filed as inhibitors; 350,000 tested, 8.8% active; AID 504332; also: nearly all actives have a fitted effect of over 75% in size
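AlphaScreen detection with an anti-monomethyl H3K9 antibody quantified product after a 2 h room-temperature reaction containing 500 nM biotinylated H3K9 peptide, 20 µM SAM and 20 nM enzyme, which had been preincubated 15 min with compound.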
Sfp PPTase inh: blocks B. subtilis Sfp PPTase activity; Q9F4F7; Biochemical Sfp PPTase activity, qHTS; Potency, µM, most hits filed as inhibitors; 310,000 tested, 3.5% active; AID 1490;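 also: the enzyme is Sfp with the accession as filed and its product quenches rhodamine fluorescence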
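Fluorescence-quenching assay with 15 nM Sfp, 5 uM rhodamine-CoA and 12.5 uM BHQ-2-labelled ybbR peptide in pH 7.6 Hepes/MgCl2 buffer. Enzyme was pre-incubated with compound for 15 min at room temperature. Rate was taken from the 30-min fluorescence change (525/598 nm).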
JMJD2A Tudor inh: JMJD2A Tudor domain (human) inhibition; AlphaScreen JMJD2A-Tudor / H3K4me3 peptide binding; 390,000 tested, 4.4% active; AID 504339; O75164; Potency, µM (highest dose often 114 µM), hits mostly inhibitors; also: nearly all actives have a fitted effect of over 50% in size
Target sequence (O75164 whole entry, looked up, the tested form may be a part): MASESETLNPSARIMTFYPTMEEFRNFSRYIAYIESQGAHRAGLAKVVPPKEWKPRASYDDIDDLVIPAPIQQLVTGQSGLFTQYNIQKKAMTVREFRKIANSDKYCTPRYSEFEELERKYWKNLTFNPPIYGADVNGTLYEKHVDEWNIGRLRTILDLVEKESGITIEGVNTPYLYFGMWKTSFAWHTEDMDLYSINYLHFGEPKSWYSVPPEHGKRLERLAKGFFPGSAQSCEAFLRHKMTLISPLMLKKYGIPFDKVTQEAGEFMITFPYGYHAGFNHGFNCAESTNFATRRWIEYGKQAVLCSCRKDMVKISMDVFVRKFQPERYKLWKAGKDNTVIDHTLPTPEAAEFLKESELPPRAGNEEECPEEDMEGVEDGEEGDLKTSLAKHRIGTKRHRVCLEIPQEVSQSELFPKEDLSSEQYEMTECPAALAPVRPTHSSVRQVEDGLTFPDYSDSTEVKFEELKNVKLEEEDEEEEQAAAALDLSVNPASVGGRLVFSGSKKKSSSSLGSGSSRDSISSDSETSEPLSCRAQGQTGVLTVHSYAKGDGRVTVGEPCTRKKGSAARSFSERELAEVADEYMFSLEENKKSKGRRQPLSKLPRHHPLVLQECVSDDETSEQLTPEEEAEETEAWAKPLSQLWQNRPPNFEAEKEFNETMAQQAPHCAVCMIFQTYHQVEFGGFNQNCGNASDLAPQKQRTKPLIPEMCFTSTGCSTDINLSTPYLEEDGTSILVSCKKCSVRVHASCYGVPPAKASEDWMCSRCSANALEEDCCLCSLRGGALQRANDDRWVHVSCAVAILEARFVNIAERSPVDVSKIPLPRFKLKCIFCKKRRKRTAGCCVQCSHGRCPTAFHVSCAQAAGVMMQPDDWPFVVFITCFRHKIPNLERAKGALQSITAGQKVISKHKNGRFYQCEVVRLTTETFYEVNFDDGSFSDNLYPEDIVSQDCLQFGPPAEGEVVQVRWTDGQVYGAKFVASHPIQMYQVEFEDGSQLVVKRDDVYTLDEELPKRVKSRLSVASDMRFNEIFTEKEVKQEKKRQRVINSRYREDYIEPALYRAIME
HP1b binding inh: inhibitors of HP1-beta chromodomain binding to methylated histone tails; Potency, µM (series often up to 114 µM), hits mostly inhibitors; P83916; AlphaScreen HP1-beta / biotin-H3K9me3 peptide binding; 390,000 tested, 0.56% active; also: nearly all actives have a fitted effect of over 70% in size
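Compound inhibition of the preformed complex between 50 nM HP1-beta and 50 nM biotinylated H3K9me3 peptide was read by AlphaScreen. Buffer was PBS pH 7.4 with 0.01% Tween-20. Incubations ran 30 min at room temperature, with 10 ug/mL donor/acceptor beads.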
A number is an active result; n = inactive; u = inconclusive; x = no result given; ! = not active in a repeat; [ ] = remark or other dose. In the library only some 12% were active in any assay of this set; here they are far more common. Calls follow the shape of the dose curve; as a rule, active = well fitted curve in the direction sought with a large enough effect; inconclusive = small, poorly fitted or top-dose-only effect, or another doubt; inactive = no such curve, though single readings can be large; an effect the other way counts as inactive or inconclusive.

SMILES	L3MBTL1 block	BAZ2B block	G9a inh	Sfp PPTase inh	JMJD2A Tudor inh	HP1b binding inh
COc1ccc(Oc2ccccc2/C=N/O)cc1	n	n	n	n	n	n
O=C(NNC(=O)c1cccs1)c1ccco1	n	n	n	89µM	n	n
CC(=O)C1=C(O)C(=O)N(CCc2c[nH]c3ccccc23)C1c1cccc(O)c1 (stereo unspecified)	x	u	u	n	79.4µM	n
Cc1ccc(Cl)cc1NC(=O)N1CCC(CN2CCc3ccccc3C2)CC1	x	n	n	x	n	n
O=C(O)C1CCCCC1C(=O)Nc1ccc(S(=O)(=O)N2CCCCCC2)cc1 (stereo unspecified)	x	n	n	n	n	u
CCCCCCCCCCCCCCNCCO	x	x	n[12.7 µM]	n	x	x
CCN(CC)S(=O)(=O)c1cccc(-c2nnc(SCC(=O)NC)n2N)c1	n	n	n	n	n	n
C[C@@H](O)C1NC(=O)[C@H](CCCCN)NC(=O)c2cc([N+](=O)[O-])cc(I)c2OCC[C@@H](C(N)=O)NC1=O (stereo partly specified)	n	u	8.9µM	n	56µM	n
Cc1ccc(Cn2c(=N)n(CC(=O)c3ccc([N+](=O)[O-])cc3)c3ccccc32)cc1	n	n	50.1µM	35.5µM	n	n
COc1cccc(C2CNC3(CCCC(C)C3)c3[nH]c4ccccc4c32)c1OC (stereo unspecified)	x	44.7µM	u	n	u	n
CCOC(=O)c1cc(CC)sc1N1C(=O)CC(Sc2ncccc2C(=O)O)C1=O (stereo unspecified)	n	n	25µM	n	n	n
NCCCC(N)(C(=O)O)C(F)F (stereo unspecified)	n	u	7.1µM!	n	n	n
O=C(NN=Cc1c(O)ccc2ccccc12)c1ccncc1	x	x	x	x	79µM	n
O=C(N/N=C/c1cccc2ccccc12)c1ccncc1	n	u	x	n	n	n
Cc1ccc(NC(=O)/C(=C\c2ccc([N+](=O)[O-])cc2)NC(=O)c2ccccc2)cc1	n	n	n[0.0925 µM]	n	n	n
O=C(Nc1ccc(Br)cc1)C1CCCN(S(=O)(=O)c2ccc(Br)s2)C1 (stereo unspecified)	x	n	n	x	n	n
COc1cc(C(=O)NNC(=O)CCOc2cccc(Br)c2)cc(OC)c1OC	n	n	n[2.33 µM]	x	n	n
O=C(Nc1ncc(Cc2ccccc2Cl)s1)c1ccc2c(c1)CC(c1ccccc1)OC2=O (stereo unspecified)	x	n	n	x	n	n
COc1cccc(CNC(=O)Cn2nc(C)n3c(cc4cc(C)ccc43)c2=O)c1OC	x	n	n	x	n	n
Cc1cccc(CNC(=O)C2CCN(c3nn4cc(-c5ccc(F)cc5)nc4s3)CC2)c1	x	n	n	x	n	n
CCOc1cc(/C=N/Nc2nc(-c3cccs3)c(NC(C)=O)s2)ccc1O	n	39.8µM	20µM	n	28.2µM	20µM
O=C1NC(=S)S/C1=C\c1cccc([N+](=O)[O-])c1	x	x	x	x	n	n
O=c1cc(-c2ccc(O)cc2)oc2cc(O)c(C3OC(CO)C(O)C(O)C3O)c(O)c12 (stereo unspecified)	16µM	u	u	n	u	n
COC(=O)c1ccccc1NC(=O)Cn1c(CCC(=O)O)ccc1-c1cccs1	x	n	u	56µM	n	n
Nc1nonc1C(=O)NCCN=Cc1ccccc1O	n	u	n[0.0925 µM]	89.1µM	n	n
SMILES	L3MBTL1 block	BAZ2B block	G9a inh	Sfp PPTase inh	JMJD2A Tudor inh	HP1b binding inh
CCCSc1nc2sc3c(c2c(=O)[nH]1)CCN(Cc1ccccc1)C3	x	n	10µM	n	n[11.4 µM]	n
O=C(COc1ccc(Cl)cc1)Nc1nnc(S(=O)(=O)N2CCCCCC2)s1	n	1.8µM!	3.2µM!	n	10µM!	u
Cc1ccc(Nc2nc(N)nc(CSc3nnnn3-c3ccccc3)n2)cc1	n	u	n[12.7 µM]	n	89µM	n
C=CCOC(=O)C(C(C)=O)C(NC(=O)OC)c1ccc(Cl)cc1 (stereo unspecified)	x	x	x	n	x	x
COc1ccc(N2CCN(C(=O)COC(=O)c3ccc(CSC)o3)CC2)cc1	n	u	16µM	x	n	n
O=S(=O)(Nc1nc2ccccc2nc1Cl)c1ccc(Br)cc1	u	x	u	70.8µM	n	n
O=c1oc2cc(OCc3ccc([N+](=O)[O-])cc3)ccc2c2c1CCCC2	n	n	n	n	n	n
O=C(O)c1cccc(NC(=O)c2cn(-c3ccccc3)nc2-c2ccc([N+](=O)[O-])cc2)c1	n	u	x	n	n	n
COc1ccc(C2(CNC(=O)c3cc(OC)c(OC)c(OC)c3)CCCC2)cc1OC	x	x	x	x	n	n
COc1ccc(C(=S)NCS(=O)(=O)c2ccc(C)cc2)cc1	n	u	8.9µM	u	n	n
Cc1cc(C)c2nc(N(CCCN(C)C)C(=O)c3ccc4c(c3)OCCO4)sc2c1	n	n	50µM	x	u	n
COc1ccc(Br)cc1CNC(C)c1ccccc1 (stereo unspecified)	n	n	n	n	n	n
O=C(O)c1ccccc1-c1ccc(C(F)(F)F)cc1	x	x	n[12.7 µM]	n	x	x
OCCN(Cc1ccccc1)Cc1ccc(Cl)cc1Cl	n	u	7.1µM	n	3.5µM	u
O=S(=O)(NCCc1c[nH]c2ccccc12)c1ccccc1	x	n	n	n	n	n
O=C(NCCc1ccccc1)C(=O)NCC1OCCN1S(=O)(=O)c1ccc2c(c1)OCCO2 (stereo unspecified)	x	n	x	n	n	n
Fc1cccc(F)c1/C=N/NC(=S)Nc1cccnc1	n	n	n	n	n	n
O=C(NCCc1ccc(Cl)cc1)c1ccc(CSCc2ccc(Cl)cc2)o1	x	n	n	x	n	n
CC1OC(O[C@H]2CC[C@]3(C)C4C=C[C@]56OC[C@@]7(CC[C@@H](C)[C@H](C)C75)[C@H](O)C[C@@]6(C)[C@]4(C)CC[C@H]3C2(C)C)C(OC2OC(CO)C(O)C(O)C2OC2OCC(O)C(O)C2O)C(O)C1O (stereo partly specified)	x	u	n[12.7 µM]	89µM	x	x
COc1ccc(CCNc2oc(COc3cccc(C)c3)nc2C#N)cc1OC	x	u	14.1µM	x	u	u
COc1cccc(OC)c1OCC(O)CN1CCN(c2ccccc2)CC1 (stereo unspecified)	n	n	u	n	n	n
Cn1cccc1C(=O)N1CCC2(CCCN(c3ccccn3)C2)CC1	x	x	n[12.7 µM]	n	x	x
CCOc1ccc(Cl)cc1CNCCNCCO	n	n	x	n	n	n
CC1(OC(=O)c2cnc3ccccc3n2)C(=O)C=C2C=C3CCCN3C=C2C1=O (stereo unspecified)	x	x	x	n	x	x
CCCS(=O)(=O)c1c(S(=O)(=O)CCC)c2c(N)cccn2c1C(=O)c1ccc(Br)cc1	n	n	11µM	n	u	n
CCCN(Cc1cccs1)C(=O)Nc1cc(C)ccc1OC	x	n	n	x	n	n
O=C(Nc1nnc(S(=O)(=O)N2CCCCC2)s1)c1ccc(Cl)cc1	n	u	u	n	n	n
CCN(CC(=O)Nc1ccc(NC(C)=O)cc1)C(=O)Cc1coc2cc(C)c(C)cc12	n	n	50µM	x	n	n
Cc1ccc(C)c(NC(=O)CSc2c(C)cnc3c2c(=O)n(C)c(=O)n3C)c1	x	n	n	x	n	n
